Source: PubChem
KB-3-1 cytotox: KB-3-1 parental cell cytotoxicity; KB-3-1 viability, CellTiter-Glo ATP luminescence, 72 h; Potency, µM (doses to about 46.1 µM), hits mostly cytotoxic; 1.4% of 400,000 active; further: nearly all actives have a fitted effect of over 60% in size
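KB-3-1 parental drug-naive adenocarcinoma cells in DMEM/10% FBS, incubated 72 h at 37 C with pin-transferred compounds across a concentration series. Viability by CellTiter-Glo luminescence; concentration-response curves fitted after normalization.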
DT40 TDP1 no CPT: qHTS for Inhibitors of human tyrosyl-DNA phosphodiesterase 1 (TDP1): qHTS in cells in absence of CPT | DT40 Tdp1-/- hTDP1 cells, no CPT, ATP luminescence, 48 h | Potency, µM (series often up to 46.2 µM), inactives show top-dose activity change, negative = growth inhibition, hits mostly inhibitors | 15% of 420,000 active; further: nearly all actives have a fitted effect of over 55% in size
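Luminescent ATP content (CellTiter-Glo) served as the growth readout. Knockout chicken DT40 cells expressing human TDP1 were exposed to compounds without camptothecin for a minimum 48 hr at 37 °C.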
HT1080 IDH1KD tx: kills HT-1080 cells with IDH1 knockdown | HT-1080 IDH1 knockdown viability, ATP luminescence, 48 h | Potency, µM (doses to about 46.1 µM), without a hit: at the top dose activity, negative = toxicity, most hits filed as cytotoxic | 2% of 360,000 active;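 further: 0% = DMSO wells and -100% = cell-free medium wells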
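HT-1080-IDH1KD cells (IDH1 knocked down), 750/well in RPMI with 5% FBS, treated with compound 48 h at 37 degrees C. Viability by CellTiter-Glo luminescence, normalised to DMSO and no-cell wells; concentration-response curves classed.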
HT1080NT lethal: kills 2HG-producing HT-1080-NT fibrosarcoma cells | HT-1080-NT fibrosarcoma viability, CellTiter-Glo ATP luminescence, 48 h | Potency, µM (series often up to 46.1 µM), for the others: top-dose activity, negative = less viability, hits mostly cytotoxic | 1.6% of 360,000 active;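 further: NT is the 2HG producing partner of a matched IDH1 knockdown line; 0% = DMSO-treated cells and -100% = media-only wells without cells; nearly all actives have a fitted effect of over 55% in size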
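Read-out is CellTiter-Glo luminescence after 10 minutes at room temperature, following 48 hours' compound treatment of HT-1080-NT cells (750 cells/well, RPMI, 5% FBS, 37 degrees C).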
KB-V1 MDR tox: KB-V1 MDR subline cytotoxicity | Potency, µM (highest dose often 46.1 µM), most hits filed as cytotoxic | KB-V1 MDR cells viability, CellTiter-Glo, 72 h | 3.4% of 400,000 active; further: nearly all actives have a fitted effect of over 60% in size
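Readout: CellTiter-Glo luminescence, 10 min after addition. Cells: KB-V1 MDR subline, 72 h at 37 degrees C with compound. Analysis: corrected, normalized data fitted to concentration-effect curves.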
DT40 TDP1 CPT: growth inhibition of DT40 Tdp1-/-;hTDP1 cells with camptothecin (screen for TDP1 inhibitors); 12% of 420,000 active; Potency, µM (top dose mostly 46.2 µM), for the others: top-dose activity change, negative = growth inhibition, most hits filed as inhibitors; chicken DT40 Tdp1-/-;hTDP1 cells + 20 nM CPT, ATP luminescence, 48 h; further: nearly all actives have a fitted effect of over 55% in size
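Cell growth measured by CellTiter-Glo luminescence after a minimum 48 h, 37 C compound exposure with 20 nM CPT in Tdp1-knockout DT40 cells stably expressing hTDP1, seeded 400/well; qHTS titration format.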
* hit, by the source's call; i = inactive; ? = inconclusive; . = no result given. The list is not random: actives were taken first. Their share in the collection is about 19%. The call rests on the fitted dose curve; in most records, active means well fitted curve in the direction sought with a large enough effect; inconclusive means small, poorly fitted or top-dose-only effect, or another doubt; inactive means no such curve, though single readings can be large; an effect the other way counts as inactive or inconclusive. Unless noted, on the % scale 0 is the no-effect control and ±100 the full control effect; potency means the concentration at half of the fitted maximal effect.

SMILES | KB-3-1 cytotox | DT40 TDP1 no CPT | HT1080 IDH1KD tx | HT1080NT lethal | KB-V1 MDR tox | DT40 TDP1 CPT
COc1ccc(C2CC(c3ccc(OC)cc3O)=NN2C(=O)c2ccccc2)cc1 (centres undefined) | i | 21µM* | -15% | -10% | ? | 21µM*
COc1ccc(-c2nc(NC(=O)C3=NN(c4cccc(C)c4)C(=O)CC3)sc2C)cc1 | i | ? | 2% | 6% | i | 23µM*
[O-][n+]1nc2ccccc2c2ccccc21 | i | -17% | -7% | 0% | i | -2%
N#C/C(=C\c1ccc(-c2nc3ccccc3s2)o1)C(N)=O | i | 18µM* | -2% | -16% | i | ?
COc1ccccc1CNc1cc(C)ccn1 | i | -27% | -6% | -1% | i | ?
COCCNC(=S)N1CCN(c2cccc(C)c2C)CC1 | i | -25% | -23% | -12% | 21µM* | -1%
COc1ccc(CC(=O)NCc2ccc(-n3cccc3)cc2)cc1OC | 4.1µM* | 2.3µM* | 1.8µM* | 4.6µM* | 8.2µM* | 2.3µM*
Cc1ccc(-c2nc3ccc(Cl)cc3n2OC(C)C(=O)O)cc1 (centres undefined) | i | 13% | 7% | 5% | ? | -10%
CCC1CN(S(=O)(=O)c2cc(-c3cc(C)no3)ccc2C)c2cc(Cl)ccc2O1 (centres undefined) | i | 23µM* | . | . | i | 13µM*
O=C(c1ccc(-n2ccnc2)cc1)N1CCCC(CO)(Cc2cccc(Cl)c2)C1 (centres undefined) | i | ? | -2% | 2% | i | 4.6µM*
CCc1ccc(-c2cc(C(=O)NCc3ccccn3)c3ccccc3n2)cc1 | i | ? | 4% | -1% | ? | ?
CCOC(=O)c1c(C)n(-c2ccc(OC)cc2)c2ccc(O)c(CN(C)C)c12 | ? | 16µM* | 21µM* | ? | ? | 26µM*
COc1ccc(/C=C/c2ccc3cccc(O)c3n2)c(OC)c1OC | i | 10µM* | ? | ? | i | 9.2µM*
CCOC(=O)c1sc(=N)n(-c2ccc(OC)cc2)c1C | i | ? | -2% | 0% | i | ?
COc1cc(OC)cc(-c2noc(-c3csc([C@@H]4C[C@H](O)[C@@H](CO)O4)n3)n2)c1 | i | 15µM* | 2% | 7% | i | ?
COc1cc(CC(=O)NCc2ccc3c(c2)OCO3)cc(OC)c1OC | ? | -20% | 8% | 13% | i | -25%
Cc1cccc(-c2noc(CCCC(=O)NC3CCCC3)n2)c1 | i | ? | -16% | -13% | i | ?
Cc1cc(C)c(/C=C/c2onc(C)c2S(=O)(=O)N2CCC(C(=O)Nc3cccc(C)c3C)CC2)c(C)c1 | . | 6.5µM* | . | . | . | 5.2µM*
COC(=O)c1nnn(-c2cccc(C)c2)c1N | i | . | . | . | i | .
COc1ccc2nc(S(=O)Cc3ncc(C)c(OC)c3C)[nH]c2c1 (centres undefined) | i | . | -1% | -25% | ? | ?
Cc1cc(Br)c(NC(=O)Cn2c([N+](=O)[O-])cnc2C)cc1C | i | -3% | 1% | 0% | i | -28%
O=C(C1CCC1)N1CCc2cc(S(=O)(=O)NC3CCCC3)ccc21 | i | ? | -3% | -4% | i | ?
Cc1ccc(C)c(NC(=O)CCCn2c(C)c3cnn(-c4ccccc4)c(=O)c3c2C)c1 | i | ? | . | . | i | 18µM*
CCCN(CC(=O)Nc1ccc(Cl)cc1Cl)C(=O)/C=C/c1ccco1 | ? | 16µM* | ? | ? | ? | ?
O=C(Cc1ccc([N+](=O)[O-])cc1)Nc1ccc2c(c1)CCC2 | i | -5% | 7% | -13% | i | -6%
SMILES | KB-3-1 cytotox | DT40 TDP1 no CPT | HT1080 IDH1KD tx | HT1080NT lethal | KB-V1 MDR tox | DT40 TDP1 CPT
CCCNC(=O)c1cc2c(c(-c3cccc(-c4ccccc4F)c3)n1)[C@@H](CCO)N(C(=O)CC1CC1)C2 | ? | ? | ? | ? | 23µM* | 26µM*
CCCc1c(C)nn(C(=O)/C(C#N)=N/Nc2ccccc2[N+](=O)[O-])c1C | i | -21% | -8% | 3% | ? | -5%
Nc1c(N(CCCO)C(=O)C2CCCCC2)c(=O)[nH]c(=O)n1Cc1ccccc1 | i | 13% | 0% | 3% | i | -8%
COc1cccc(-c2ccc3c(N)c(C(=O)c4ccc(Br)cc4)sc3n2)c1 | ? | 15µM* | . | . | i | 15µM*
CCOC(=O)C1=C(COC(=O)C2CC(=O)N(CCc3ccccc3)C2)NC(=O)NC1C (centres undefined) | i | 3% | 0% | 12% | i | 25%
Oc1ccc(N=Nc2ccc(Br)cc2)c(O)c1 | i | 23µM* | ? | ? | i | 26µM*
O=c1[nH]nc(N2CCOCC2)c(=O)[nH]1 | i | 16µM* | 10% | 9% | i | ?
COc1ccc2c(c1)CCC(=O)[C@H](O)C[C@H](c1ccccc1)OC2=O | i | ? | -1% | -2% | i | ?
Cc1ccc(CNC(=O)CCCCCn2c(=O)c3sccc3n(CC(=O)N3CCCCC3C)c2=O)cc1 (centres undefined) | i | ? | . | . | i | ?
N#CC1=C(N)NC(=S)C(C(N)=O)C1c1ccccc1F (centres undefined) | i | ? | ? | -27% | i | ?
O=S(=O)(O)c1cccnc1SCc1ccccc1 | i | -4% | -1% | 4% | i | -14%
CCCC(=O)N1CCN(c2ccc(NC(=S)NC(=O)CC)cc2)CC1 | i | -11% | 2% | 22% | 23µM* | -19%
COc1ccc(C)cc1S(=O)(=O)N(CC(=O)NC1CCCC1)c1ccc(F)cc1 | i | -24% | -5% | 0% | ? | -3%
c1ccc(-c2nc(N3CCCCCC3)nc(-n3ccnc3)n2)cc1 | ? | ? | 0% | -1% | ? | ?
O=C(NCc1nnc2n1CCN(Cc1cc(F)cc(F)c1)CC2)c1cccc(F)c1 | . | 4.6µM* | . | . | . | 4.1µM*
O=C(O)CCCC(=O)Nc1ccccc1SCCS(=O)(=O)c1ccc(Cl)cc1 | i | 1% | -9% | 0% | ? | 2%
